# JMJD2E inh: blocks human JMJD2E demethylase activity; B2RXH2; JMJD2E catalytic domain, FDH-coupled NADH fluorescence (FDH is formaldehyde dehydrogenase); Potency, µM (highest dose often 57.1 µM), for inactives: at the top dose activity change, negative = inhibition, usual class: inhibitors; 230,000 tested, 1.6% active; AID 2147; active = well fitted inhibition curve with a large enough effect, not every such curve was filed as active; inconclusive = small, poorly fitted or top-dose-only effect, or another doubt; inactive = no such curve, though single readings can be large or run the other way;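 also: potency is read from the fitted curve at half-maximal effect; 0% = wells with enzyme and -100% = buffer wells without enzyme; nearly all actives have a fitted effect of over 50% in size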
# L3MBTL1 inh: blocks human L3MBTL1; AlphaScreen L3MBTL1–H3K9me1 peptide binding; 230,000 tested, 0.66% active; Potency, µM (titrated, usually from 57.1 µM), without a hit: top-dose activity, negative = inhibition, most hits filed as inhibitors; AID 485360; Q9Y468; also: potency is read from the fitted curve at half-maximal effect; % is scaled to controls: 0 for no effect and ±100 for the full control effect; nearly all actives have a fitted effect of over 60% in size
#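 Displacement of a biotinylated histone H3(1-15) peptide monomethylated at Lys9 (75 nM) from L3MBTL1 (50 nM) was measured by AlphaScreen after a 30 min room-temperature compound incubation; cefsulodin titration served as intraplate control.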
# PI5P4K alpha inh: PI5P4K alpha (human) kinase inhibition | AID 652105 | 330,000 tested, 1.2% active | PI5P4Kalpha enzyme, ADP-Glo luminescence, 60 min; stronger effect = lower value | max response, %; active = max response of -50% or lower; inconclusive = between -30% and -50%; inactive = -30% or higher; also: value at the top dose of about 77 µM; % is scaled to controls: 0 for no effect and ±100 for the full control effect
#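 Quantitative HTS of the MLSMR library against PI5P4Kalpha with substrate. ATP added last at 5 microM final; room temperature, 60 minutes. Remaining ATP depleted, ADP converted and read as luminescence.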
# BAZ2B inh: inhibitors of human BAZ2B bromodomain | AlphaScreen BAZ2B-H3K14Ac peptide displacement | Potency, µM (top dose mostly 114 µM), for inactives: at the highest dose activity change, negative = inhibition, usual class: inhibitors | 360,000 tested, 4.4% active | AID 504333; also: potency is read from the fitted curve at half-maximal effect; % is scaled to controls: 0 for no effect and ±100 for the full control effect; nearly all actives have a fitted effect of over 60% in size
#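 BAZ2B (50 nM) with biotin-H3(5-23)K14Ac peptide (50 nM) in PBS pH 7.4, 0.01% Tween-20, preformed 30 min, then compound 30 min at room temperature; top concentration 110uM. AlphaScreen streptavidin donor/nickel chelate acceptor beads (10 ug/mL final), 20 min dark, signal read.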
# JMJD2A Tudor: JMJD2A Tudor domain (human) inhibition; 390,000 tested, 4.4% active; Potency, µM (titrated, usually from 114 µM), for the others: top-dose activity change, negative = inhibition, hits mostly inhibitors; O75164; AlphaScreen JMJD2A-Tudor / H3K4me3 peptide binding; also: potency is read from the fitted curve at half-maximal effect; % is scaled to controls: 0 for no effect and ±100 for the full control effect; nearly all actives have a fitted effect of over 50% in size
# HP1b chromo inh: HP1-beta chromodomain-methylated histone interaction inhibition; 390,000 tested, 0.56% active; Potency, µM (doses to about 114 µM), inactives show top-dose activity change, negative = inhibition, most hits filed as inhibitors; AlphaScreen HP1-beta / biotin-H3K9me3 peptide binding; P83916; AID 540317; also: potency is read from the fitted curve at half-maximal effect; nearly all actives have a fitted effect of over 70% in size
#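 AlphaScreen: HP1-beta (50 nM) preformed 30 min with biotin-H3(1-18)K9me3 peptide (50 nM) in PBS pH 7.4, 0.01% Tween-20. Compound added for 30 min at RT, then streptavidin donor/nickel chelate acceptor beads (10 ug/mL) for 30 min.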
# * = called active by the depositor; u = inconclusive; x = no result given; [ ] = dose if it differs, or a comment. Sampled rows, rich in hits. Any-hit rate of the full collection: about 5.7%. Unless noted, calls follow the shape of the dose curve; as a rule, active = well fitted inhibition curve with a large enough effect; inconclusive = small, poorly fitted or top-dose-only effect; inactive = no such curve, though single readings can be large or run the other way.
SMILES,JMJD2E inh,L3MBTL1 inh,PI5P4K alpha inh,BAZ2B inh,JMJD2A Tudor,HP1b chromo inh
CCN1CCN(Cc2c(O)ccc3c(C)c(-c4ccccc4)c(=O)oc23)CC1,x,x,x,4.5%,1.0%,27.1%[57 µM]
Nc1cc(N)nc(SCC(=O)Nc2cc(S(=O)(=O)N3CCOCC3)ccc2Cl)n1,x,x,-7.9,-3.2%,-16.7%,12.7%
COc1ccccc1OCC(=O)NCC1(N2CCOCC2)CCCCC1,x,x,x,-25.9%,-20.9%,3.8%
CCC(C(=O)OCC(=O)N(CC)c1c(N)n(Cc2ccccc2)c(=O)[nH]c1=O)c1ccccc1 (configuration not stated),x,-2.2%,-0.7,-7.3%,-13.9%,44.4%
CC(C)(C)c1c(Cl)c(O)c(-c2ccccc2)c(=O)n1-c1ccccc1,6.7%,31.6µM*,3.4,17.8µM*,50.1µM*,u
O=C(NCc1ccccc1Br)c1ccc2nc(N3CCCCC3)sc2c1,x,x,x,3.6%,-10.9%,16.7%
Cc1ccc(C(=O)NN2C(=O)/C(=C/c3cn(C)c4ccccc34)SC2=S)cc1,-8.0%,26.8%,-1.9,9.5%,-19.2%,-14.8%
CCNC(=O)C1CC(=O)N(CCCc2ccccc2)C(=Nc2ccccc2)S1 (configuration not stated),8.8%,0.4%,6.2,-1.4%,-13.5%,-2.5%
Cc1oc(-c2ccccc2Cl)nc1CSc1nc2ncccc2[nH]1,x,x,x,-1.4%,-4.6%,41.0%
CC1CCCCN1CC(=O)c1c(N)n(Cc2ccccc2)c(=O)n(C)c1=O (configuration not stated),-0.5%,3.9%,-3.4,x,-18.2%,10.6%
Cn1nc(-c2ccccc2)c(C(=O)NC(C(=O)O)c2ccccc2)c1Cl (configuration not stated),2.8%,5.9%,2.6,50.1µM*,-11.9%,23.3%
O=C(c1cccnc1)N1CCN(C(=O)c2cccc(Cl)c2)CC1,x,-0.1%,2.3,2.9%,-2.8%,64.9%
Cc1ccc(N2CCN(C3=NC(=O)/C(=C\c4cn[nH]c4-c4ccccc4)S3)CC2)cc1,-4.9%,5.6%,-24.6,-3.5%,50.1µM*,-3.8%
COc1ccc(N2CCN(CCCNC(=O)c3nnc(Cc4ccccc4Cl)o3)CC2)cc1,x,x,x,35.5µM*,50.1µM*,u
CC1=NN(C(C#N)c2ccc(F)cc2)C(C)(C)C1 (configuration not stated),-0.4%,9.7%,0.0,7.3%,1.4%,56.9%
CC1=NN(c2ccc(Cl)cc2)C(=O)/C1=C\c1cccn1-c1ccc(S(N)(=O)=O)cc1,-1.6%,u,-1.3,10µM*,22.4µM*,u
CC(=NN(Cc1ccccc1)c1ccccc1)c1ccccc1,x,x,4.0,x,0.0%,26.0%
O=C(CN1C(=O)C2CC=CCC2C1=O)Nc1nc2ccccc2s1 (configuration not stated),1.3%,x,0.2,1.9%,-13.0%,25.4%
Cc1cc(-c2ccc(S(=O)(=O)N3CCN(c4ccc(Cl)cc4)CC3)s2)on1,x,x,x,2.3%,1.3%,29.5%
Oc1ccccc1NCC(O)Cn1ccc2ccccc21 (configuration not stated),u,-8.3%,x,50.1µM*,2.82µM*,-72.5%
CC1(C)CC(=O)C(N=Nc2c(Cl)cc(Cl)cc2Cl)=C(O)C1,3.2%,-1.0%,-3.3,u,50.1µM*,-14.3%
Nn1c(Nc2ccccc2)nc2sc3c(c2c1=O)CCC3,u,x,-13.2,u,-33.6%,-5.6%
CCCCc1n[nH]c(=S)n1Cc1ccccc1,-8.4%,3.2%[11.4 µM],0.1,-26.7%,3.98µM*,7.8%
COC(=O)c1cnc(N2CCN(c3ccc(OC)cc3)CC2)c2ccccc12,x,x,x,22.4µM*,25.1µM*,-13.1%[57 µM]
